Results filed as inconclusive are left out. Active and inactive are the calls of the source. Unless noted, the call rests on the fitted dose curve; in most records, active means well fitted cell-killing curve with a large enough effect; inconclusive means small, poorly fitted or top-dose-only effect; inactive means flat fitted curve, though single readings scatter.
Columns and labels:
[1] = Cell Viability - LYMP2-006 (AID 978); further: series mostly up to about 92 µM; nearly all actives have a fitted effect of over 60% in size
Procedure, shortened: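 Human lymphoblastoid cells, 2500 per well, were preincubated 5 hr at 37 C, then exposed to compounds for 24 hr at 37 C in complete medium. Viability was read as intracellular ATP by CellTiter-Glo luminescence; AC50 from Hill-equation fits of qHTS concentration-response data.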

[2] = Cell Viability - LYMP2-007 (AID 979);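 further: cells exposed to compound for 24 h before reading; nearly all actives have a fitted effect of over 60% in size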
Procedure, shortened: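 Cells are seeded at 2500 per well and rested 5 hr. Compounds are then added over a concentration series for 24 hr at 37 C. CellTiter-Glo is added for 30 min at room temperature before luminescence reading.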

[3] = Cell Viability - LYMP2-008 (AID 980); further: nearly all actives have a fitted effect of over 60% in size
Procedure, shortened: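 Cells seeded at 2500/well and rested 5 hr at 37 C; compounds added over a concentration range and incubated 24 hr at 37 C; CellTiter-Glo added, 30 min at room temperature; luminescence read and AC50 fitted with Hill model.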

[4] = Cell Viability - LYMP2-010 (AID 981); further: nearly all actives have a fitted effect of over 55% in size
Procedure, shortened: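 Steps: seed 2500 LYMP2-010 cells per well; incubate 5 hr at 37 C; add compound; incubate 24 hr at 37 C; add CellTiter-Glo, wait 30 min at room temperature; read luminescence. Concentration-response fitted to Hill equation for AC50.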

[5] = Cell Viability - LYMP2-012 (AID 982);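 further: cellular ATP by luciferase luminescence where a drop means cytotoxicity; cells exposed to compound for one day before reading; nearly all actives have a fitted effect of over 55% in size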
[6] = Cell Viability - LYMP2-014 (AID 983); further: series mostly up to about 92 µM; nearly all actives have a fitted effect of over 50% in size
Procedure, shortened: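 Cells are plated at 2500/well and left 5 hr at 37 C. Compounds are added across a concentration range and incubated 24 hr at 37 C in complete medium. CellTiter-Glo is added, and luminescence is read after 30 min at room temperature.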

[7] = Cell Viability - LYMP2-016 (AID 984); further: nearly all actives have a fitted effect of over 55% in size
Procedure, shortened: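 Human lymphoblastoid cells (LYMP2-016), 2500/well in complete medium, preincubated 5 hr at 37 C, then compound-treated 24 hr at 37 C. Intracellular ATP read by CellTiter-Glo luminescence after 30 min at room temperature; AC50 from Hill-equation concentration-response fits.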

[8] = Cell Viability - LYMP2-018 (AID 985);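 further: compound exposure lasted 24 hr at 37 °C; nearly all actives have a fitted effect of over 50% in size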
Procedure, shortened: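 Seed 2500 lymphoblastoid cells per well, incubate 5 hr at 37 C, add compound and incubate 24 hr at 37 C, add CellTiter-Glo, wait 30 min at room temperature, then read luminescence.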

[9] = Cell Viability - LYMP2-020 (AID 986); further: series mostly up to about 92 µM; nearly all actives have a fitted effect of over 55% in size
Procedure, shortened: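 Seed 2500 cells per well and incubate 5 hr at 37 C. Add compounds at a concentration series and incubate 24 hr at 37 C. Add CellTiter-Glo, wait 30 min at RT, read luminescence, and fit a Hill curve for AC50.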

[10] = Cell Viability - LYMP2-022 (AID 987); further: nearly all actives have a fitted effect of over 55% in size
Procedure, shortened: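 Cells were seeded at 2500 per well, rested 5 hr at 37 C, and treated with titrated compounds for 24 hr at 37 C. Cellular ATP was then quantified by luciferase luminescence, and AC50 values were derived from Hill-modelled concentration-response curves.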

[11] = Cell Viability - LYMP2-024 (AID 988); further: nearly all actives have a fitted effect of over 60% in size
Procedure, shortened: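 qHTS cytotoxicity, human lymphoblastoid line, complete medium; 24 h cpd treatment, 37 C; CellTiter-Glo ATP luminescence readout; tetraoctylammonium bromide positive control; AC50 via Hill fit.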

[12] = Cell Viability - LYMP2-026 (AID 989); further: nearly all actives have a fitted effect of over 50% in size
Procedure, shortened: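 Cells are seeded at 2500 per well and held 5 hr at 37 C. Compounds are added in concentration series for 24 hr, then CellTiter-Glo reagent is applied and luminescence read.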

[13] = Cell Viability - LYMP1-002 - Assay at 24 hr (AID 993)
Procedure, shortened: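 Acute toxicity is measured as concentration-dependent loss of cellular ATP in a human lymphoblastoid line (Coriell LYMP1-002) after 24 h treatment in complete medium. ATP is quantified by luciferase luminescence and AC50 derived by Hill modelling.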

[14] = Cell Viability - LYMP1-002 - Assay at 40 hr (AID 994); further: nearly all actives have a fitted effect of over 60% in size
Procedure, shortened: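 Cells are plated at 2500 per well and rested 5 hr at 37 C. Compounds are added and incubated 40 hr at 37 C. CellTiter-Glo reagent is added for 30 min at room temperature before luminescence is read.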

[15] = qHTS Assay for Identification of Small Molecule Inducers of Hypoxia Response (AID 2120; active means well fitted curve in the direction sought with a large enough effect in the signal ratio, with a control signal flat, not every such curve was filed as active; the % refers to the signal ratio)
Procedure, shortened: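 Cell-based qHTS for reporter induction: hypoxia response element controlled beta-lactamase in ME-180 cells. Compounds incubated 17 h at 37 degrees C; activity from blue/green (460/530 nm) ratio, inducers ranked by AC50.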

[16] = biological target: Estrogen receptor (Homo sapiens) (UniProt P03372); test: qHTS assay for small molecule antagonists of estrogen receptor alpha signaling (AID 588513; active means well fitted curve in the direction sought with a large enough effect in the signal ratio, with a control signal flat, not every such curve was filed as active; the % refers to the signal ratio)
Procedure, shortened: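 ER-alpha-UAS-bla GripTite HEK 293 cells in medium with 2% charcoal/dextran-treated FBS were preincubated 4 h at 37 C, dosed with compound (1:2 titration), stimulated with 0.5nM 17-beta-estradiol for 18 h, then read by CCF4 beta-lactamase fluorescence.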

[17] = biological target: Estrogen receptor (Homo sapiens) (UniProt P03372); test: qHTS assay for small molecule agonists of estrogen receptor alpha signaling (AID 588514; calls by dose curve; further: nearly all actives have a fitted effect of over 70% in size)
Procedure, shortened: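 Efficacy is expressed against 20 nM 17-beta-estradiol (100%) and DMSO basal (0%); EC50 from Hill equation. Assay: beta-lactamase reporter in ER-alpha-UAS-bla HEK 293 cells, 18 h compound incubation, CCF4 detection.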

[18] = Cell Viability - LYMP2-002 (AID 977);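 further: series mostly up to about 92 µM; compound exposure lasted 24 h at 37 °C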
Procedure, shortened: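 Human lymphoblastoid cells, 2500/well, complete medium; 5 h 37 C settle; compound 24 h 37 C; CellTiter-Glo, 30 min RT; luminescence. Decrease in ATP = cytotoxicity; AC50 via Hill equation.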

Measured: Potency

Estrogen receptor (Homo sapiens), sequence (P03372 whole entry, looked up): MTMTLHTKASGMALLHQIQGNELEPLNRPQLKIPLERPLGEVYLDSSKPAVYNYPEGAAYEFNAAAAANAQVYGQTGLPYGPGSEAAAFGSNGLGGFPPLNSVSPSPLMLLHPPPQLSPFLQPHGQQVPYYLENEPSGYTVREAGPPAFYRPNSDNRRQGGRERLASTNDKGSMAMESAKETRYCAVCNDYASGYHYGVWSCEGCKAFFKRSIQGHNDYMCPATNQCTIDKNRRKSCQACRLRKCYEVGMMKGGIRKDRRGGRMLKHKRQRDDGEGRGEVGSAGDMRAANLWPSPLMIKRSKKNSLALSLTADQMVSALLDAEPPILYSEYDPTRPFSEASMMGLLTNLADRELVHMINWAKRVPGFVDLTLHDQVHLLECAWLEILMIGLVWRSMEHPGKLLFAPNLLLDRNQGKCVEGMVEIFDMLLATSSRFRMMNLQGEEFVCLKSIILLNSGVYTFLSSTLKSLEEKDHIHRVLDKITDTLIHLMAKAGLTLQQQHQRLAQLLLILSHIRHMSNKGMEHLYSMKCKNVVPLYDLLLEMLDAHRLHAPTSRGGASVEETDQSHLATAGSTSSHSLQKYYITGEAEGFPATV

CC(C)Nc1ccccc1
inactive: [1] | [2] | [3] | [4] | [5] | [6] | [7] | [8] | [9] | [10] | [11] | [12] | [13] | [14] | [15] | [16] | [17]

NC(=O)c1ccccc1[N+](=O)[O-]
inactive: [18] | [1] | [2] | [4] | [5] | [6] | [7] | [9] | [10] | [11] | [12] | [13] | [14] | [15] | [16] | [17]

O=C(O)c1cc(Cl)cc(Cl)c1
inactive: [1] | [3] | [4] | [5] | [6] | [7] | [8] | [9] | [10] | [11] | [12] | [13] | [14] | [15] | [16] | [17]

C/C=C(/C)C#N
inactive: [1] | [2] | [3] | [4] | [5] | [6] | [7] | [8] | [9] | [10] | [11] | [12] | [13] | [14] | [15] | [16] | [17]

O=[N+]([O-])c1cccc(Cl)c1
inactive: [18] | [1] | [4] | [5] | [6] | [7] | [8] | [9] | [10] | [11] | [12] | [13] | [14] | [15] | [16] | [17]

C1COC1
inactive: [18] | [1] | [3] | [4] | [5] | [6] | [7] | [8] | [9] | [10] | [11] | [12] | [13] | [14] | [15] | [16] | [17]

O=C(O[C@@H](C(=O)O)[C@@H](OC(=O)c1ccccc1)C(=O)O)c1ccccc1
inactive: [1] | [2] | [3] | [4] | [5] | [6] | [7] | [8] | [9] | [10] | [11] | [12] | [13] | [14] | [15] | [16] | [17]

Cc1ccccc1C(N)=O
inactive: [1] | [2] | [4] | [5] | [6] | [7] | [8] | [9] | [10] | [11] | [12] | [13] | [14] | [15] | [16] | [17]

C=C(C)C(N)=O
inactive: [18] | [1] | [2] | [3] | [4] | [5] | [6] | [7] | [8] | [9] | [10] | [11] | [12] | [13] | [14] | [15] | [16]

OC1CCCC1
inactive: [1] | [3] | [5] | [6] | [7] | [8] | [9] | [10] | [11] | [12] | [13] | [14] | [15] | [16] | [17]

COC(=O)CS
inactive: [1] | [3] | [4] | [5] | [6] | [8] | [9] | [10] | [11] | [12] | [13] | [15] | [16] | [17]

CCCCCCCCCCCCOCC1CO1 (stereo unspecified)
inactive: [18] | [1] | [3] | [4] | [5] | [6] | [7] | [9] | [10] | [11] | [12] | [13] | [15] | [16] | [17]

CC(C)(c1cc(Br)c(OCC(Br)CBr)c(Br)c1)c1cc(Br)c(OCC(Br)CBr)c(Br)c1 (stereo unspecified)
inactive: [18] | [1] | [3] | [4] | [5] | [6] | [7] | [8] | [9] | [10] | [11] | [12] | [13] | [15] | [16] | [17]

NC(N)=S
inactive: [1] | [2] | [4] | [5] | [6] | [7] | [8] | [9] | [10] | [11] | [12] | [13] | [14] | [15] | [16] | [17]

CNC(=O)c1ccccc1
inactive: [1] | [2] | [3] | [4] | [5] | [6] | [7] | [8] | [9] | [10] | [11] | [12] | [13] | [14] | [15] | [16] | [17]

C=Cc1ccccc1C=C
inactive: [1] | [2] | [3] | [4] | [5] | [6] | [8] | [9] | [10] | [11] | [12] | [13] | [14] | [15] | [16] | [17]

C=CC(=O)NC(C)C
inactive: [18] | [1] | [3] | [4] | [5] | [6] | [7] | [8] | [9] | [10] | [11] | [12] | [13] | [14] | [15] | [16] | [17]

CCc1ccccc1
inactive: [1] | [2] | [3] | [4] | [5] | [6] | [8] | [9] | [10] | [11] | [12] | [13] | [14] | [15] | [16] | [17]

— PubChem BioAssay (NCATS)
